According to PubChem BioAssay:
The source made the active and inactive calls.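 Rule for the calls: active = inhibition at or above 50% relative to wild type and mutant plate controls; inactive = inhibition below 50%.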

test: loss of swimming-algae plug formation – whole organism, Chlamydomonas reinhardtii, WT vs cilia-less mutant, absorbance, 96-well, primary screen (AID 463189); conditions: Chlamydomonas reinhardtii gravitaxis, OD600 absorbance, 2 days; at 10 µM; active compounds read high;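 note: 0% = wild type cc124 cells in DMSO and 100% = ciliumless bld1 mutant cells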

Structure (SMILES) | inhibition
O=c1[nH]oc2c1CCNC2 | 1.51% (inactive)
CCCN(CCC)C1CCc2ccc(O)cc2C1 (stereo not drawn) | 1.06% (inactive)
COc1ccc2c3c1O[C@H]1C(=O)CC[C@@]4(O)C(C2)N(CC2CC2)CCC314 (stereo partly drawn) | 3.52% (inactive)
CS(=N)(=O)CC[C@H](N)C(=O)O (stereo partly drawn) | 3.52% (inactive)
N[C@@H](Cn1cc(I)c(=O)[nH]c1=O)C(=O)O | 9.47% (inactive)
CC(C)(C)NCC(O)c1ccccc1Cl (stereo not drawn) | 8.05% (inactive)
CCCN(CCC)CCc1ccc(O)c(O)c1 | 0.931% (inactive)
c1ccc2c(N3CCNCC3)cccc2c1 | 5.44% (inactive)
O=[N+]([O-])c1ccc(O[C@@H]2O[C@H](CO)[C@@H](O)[C@H](O)[C@H]2F)c([N+](=O)[O-])c1 | 3.53% (inactive)
C=CCN1C[C@@H](C)N([C@H](c2ccc(C(=O)N(CC)CC)cc2)c2cccc(OC)c2)C[C@@H]1C | -6.39% (inactive)
CCN(CC)C(=O)N[C@@H]1C[C@@H]2c3cccc4[nH]cc(c34)C[C@H]2N(C)C1 | 5.28% (inactive)
CNC(=O)OCC[N+](C)(C)C | -0.129% (inactive)
CC(N)Cc1c[nH]c2ccc(OCc3cccs3)cc12 (stereo not drawn) | 5.48% (inactive)
CCCCC/C=C\C/C=C\C/C=C\C/C=C\CCCC(=O)NCC(=O)O | -0.074% (inactive)
CN1CCN(c2ccc3ccccc3n2)CC1 | 23.3% (inactive)
COc1ccc2c(c1O)-c1cccc3c1[C@@H](C2)N(C)CC3 | 6.42% (inactive)
CC[C@@]1(O)C(=O)OCc2c1cc1n(c2=O)Cc2cc3ccccc3nc2-1 | 23.3% (inactive)
CC(C)(C)c1o[nH]c(=O)c1CC(N)C(=O)O (stereo not drawn) | 0.571% (inactive)
CNCCc1ccc(O)c(O)c1 | 8.08% (inactive)

Structure (SMILES) | inhibition
Nc1ccncc1 | 14.4% (inactive)
CCn1cnc2c(Nc3cccc(Cl)c3)nc(N[C@@H]3CCCC[C@@H]3N)nc21 | 4.56% (inactive)
NC(=NCCC[C@H](N)C(=O)O)N[N+](=O)[O-] | 2.94% (inactive)
C=CCN1CC[C@]23c4c5ccc(O)c4O[C@@H]2/C(=N/N=C2\CC[C@@]4(O)C6Cc7ccc(O)c8c7[C@@]4(CCN6CC=C)[C@@H]2O8)CC[C@@]3(O)C1C5 | 6.59% (inactive)
CCCN1CCC[C@@H]2Cc3nc(N)ncc3C[C@H]21 | 4.12% (inactive)
CC12NC(Cc3ccccc31)c1ccccc12 (stereo not drawn) | 2.33% (inactive)
CC(Cc1ccc(OCC(=O)O)cc1)NCC(O)c1cccc(Cl)c1 (stereo not drawn) | 1% (inactive)
C[N+](C)(C)CC#CCOC(=O)Nc1cccc(Cl)c1 | 2.56% (inactive)
CCCN1CC[C@@H]2c3cc(O)ccc3CC[C@@H]21 | -3.65% (inactive)
COC(=O)C1=CCCN(C)C1 | -3.75% (inactive)
CC(N)c1cccc(Cl)c1Cl (stereo not drawn) | -4.86% (inactive)
CNCCc1c[nH]c2ccc(O)cc12 | 8.6% (inactive)
CCc1c(C(=O)OC)ncc2[nH]c3cc(OC)c(OC)cc3c12 | 1.73% (inactive)
CC(=O)c1c(O)c(C)c(O)c(Cc2c(O)c3c(c(C(=O)/C=C/c4ccccc4)c2O)OC(C)(C)C=C3)c1O | -7.31% (inactive)
NC(=O)CN1CC(O)CC1=O (stereo not drawn) | 9.01% (inactive)
Oc1ccc2c3c1O[C@H]1c4[nH]c5c(c4C[C@@]4(O)[C@@H](C2)N(CC2CC2)CC[C@]314)C[C@@]1(O)[C@H]2Cc3ccc(O)c4c3[C@@]1(CCN2CC1CC1)[C@H]5O4 | -0.992% (inactive)
NCCc1c[nH]c2ccc(C(N)=O)cc12 | 4.98% (inactive)
C[C@]12CC[C@H](OS(=O)(=O)O)CC1=CC[C@@H]1[C@@H]2CC[C@]2(C)C(=O)CC[C@@H]12 | 6.73% (inactive)
NNCc1cccc(O)c1 | -4.41% (inactive)
